Assay outcomes: PubChem, National Center for Advancing Translational Sciences (NCATS)
HT1080 IDH1KD tx = qHTS for induction of synthetic lethality in tumor cells producing 2HG: qHTS for the HT-1080-IDH1KD cell line | HT-1080 IDH1 knockdown viability, ATP luminescence, 48 h | Potency, µM (highest dose often 46.1 µM), for the others: top-dose activity, negative = toxicity, usual class: cytotoxic | AID 686971, 2013 | hit rate 2% among 360,000;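 note: potency is the fitted concentration of half-maximal effect; 0% = DMSO wells and -100% = cell-free medium wells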
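HT-1080-IDH1KD cells (IDH1 knocked down), 750/well in RPMI with 5% FBS, treated with compound 48 h at 37 degrees C. Viability by CellTiter-Glo luminescence, normalised to DMSO and no-cell wells; concentration-response curves classed.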
ELG1 DNA repair = qHTS screen for small molecules that inhibit ELG1-dependent DNA repair in human embryonic kidney (HEK293T) cells expressing luciferase-tagged ELG1; HEK293T ELG1-luciferase reporter, luminescence, 16 h; DNA damage induced by 5-fluorouridine; Potency, µM (titrated, usually from 46.1 µM), without a hit: top-dose activity change, negative = inhibition, hits mostly inhibitors; hit rate 2.3% among 330,000; AID 504467, 2011; note: potency is the fitted concentration of half-maximal effect; nearly all actives have a fitted effect of over 55% in size
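Quantitative HTS, concentration-response format. 2,000 cells/well co-treated with 5-fluorouridine and compound, 16 hr in 5% CO2 at 37 °C; ONE-Glo luminescence read after 30 min.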
HT1080-NT tox = qHTS for induction of synthetic lethality in tumor cells producing 2HG: qHTS for the HT-1080-NT fibrosarcoma cell line. HT-1080-NT fibrosarcoma viability, CellTiter-Glo ATP luminescence, 48 h. Potency, µM (top dose mostly 46.1 µM), without a hit: at the top dose activity, negative = less viability, most hits filed as cytotoxic. hit rate 1.6% among 360,000. AID 686970, 2013;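 note: NT is the 2HG producing partner of a matched IDH1 knockdown line; potency is the fitted concentration of half-maximal effect; 0% = DMSO-treated cells and -100% = media-only wells without cells; nearly all actives have a fitted effect of over 55% in size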
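HT-1080-NT fibrosarcoma cells (2HG-overproducing), 750 cells/well in RPMI with 5% FBS, dosed after 2 h and incubated 48 h at 37C. CellTiter-Glo luminescence normalized to DMSO and no-cell wells; concentration-response curves fitted and classed.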
TDP1 cell CPT = qHTS for Inhibitors of human tyrosyl-DNA phosphodiesterase 1 (TDP1): qHTS in cells in presence of CPT; chicken DT40 Tdp1-/-;hTDP1 cells + 20 nM CPT, ATP luminescence, 48 h; Potency, µM (highest dose often 46.2 µM), without a hit: at the highest dose activity change, negative = growth inhibition, most hits filed as inhibitors; AID 686979, 2013; hit rate 12% among 420,000; note: potency is the fitted concentration of half-maximal effect; nearly all actives have a fitted effect of over 55% in size
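Cell growth measured by CellTiter-Glo luminescence after a minimum 48 h, 37 C compound exposure with 20 nM CPT in Tdp1-knockout DT40 cells stably expressing hTDP1, seeded 400/well; qHTS titration format.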
IL1B secr inh = qHTS for Inhibitors of Inflammasome Signaling: IL-1-beta AlphaLISA Primary Screen. THP-1 LPS/ATP IL-1B secretion, AlphaLISA, 16 h; hits give low values. activity change, % at 57.5 µM. hit rate 4.7% among 360,000. AID 743279, 2014; in the data active = activity change below about -50%; inconclusive = mostly about -30% to -49%
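Secreted IL-1B measured by AlphaLISA bead assay after 16 h compound exposure of THP-1 cells; compounds (final up to 57.5 uM) added 1 h before LPS (250 ng/mL) and ATP (1.25 mM) stimulation; lower signal means less secretion.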
TDP1 cell noCPT = qHTS for Inhibitors of human tyrosyl-DNA phosphodiesterase 1 (TDP1): qHTS in cells in absence of CPT. hit rate 15% among 420,000. AID 686978, 2013. DT40 Tdp1-/- hTDP1 cells, no CPT, ATP luminescence, 48 h. Potency, µM (top dose mostly 46.2 µM), for the others: at the top dose activity change, negative = growth inhibition, most hits filed as inhibitors; note: potency is the fitted concentration of half-maximal effect; nearly all actives have a fitted effect of over 55% in size
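Luminescent ATP content (CellTiter-Glo) served as the growth readout. Knockout chicken DT40 cells expressing human TDP1 were exposed to compounds without camptothecin for a minimum 48 hr at 37 °C.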
* marks the source's active call; other numbers are inactive results; [ ] = another dose, or the depositor's remark. This is a sample that favours compounds with a hit; in the whole collection about 19% have one here. Unless noted, calls come from the whole dose curve; as a rule, active = well fitted curve in the direction sought with a large enough effect; inconclusive = small, poorly fitted or top-dose-only effect, or another doubt; inactive = no such curve, though single readings can be large; an effect the other way counts as inactive or inconclusive. Unless noted, % is set by controls: 0 for no effect and ±100 for the full control effect.

How did Cc1nc(SCc2cccc(Cl)c2)nc2c1CCCC2 do in these assays?
TDP1 cell CPT: 0%; TDP1 cell noCPT: -26%

How did COc1ccccc1N1CCN(C(c2ccccc2)c2nnc(-c3ccccc3Cl)o2)CC1 (stereo unspecified) do in these assays?
TDP1 cell CPT: 29µM*; TDP1 cell noCPT: inconclusive

What do the screens show for `CC(=O)c1ccc(NC(=O)C2CCC(CNS(=O)(=O)c3ccc(Br)s3)CC2)cc1` (stereo unspecified)?
TDP1 cell CPT: 11%; TDP1 cell noCPT: -14%

Results for CC(=O)c1ccc(S(=O)(=O)N(Cc2cc3cc4c(cc3[nH]c2=O)OCCO4)CC2CCCO2)cc1 (stereo unspecified) ?
HT1080 IDH1KD tx: 13%; ELG1 DNA repair: inconclusive; HT1080-NT tox: 0%; TDP1 cell CPT: -29%; IL1B secr inh: -11; TDP1 cell noCPT: 11µM*

How did CCOc1ccc(Br)cc1S(=O)(=O)NC1=NCCCCC1 do in these assays?
HT1080 IDH1KD tx: 25%; ELG1 DNA repair: -4%; HT1080-NT tox: 10%; TDP1 cell CPT: 20%; IL1B secr inh: -1; TDP1 cell noCPT: 9%

Results for CC(=O)c1sc(Nc2ccc(Oc3ccccc3)cc2)nc1C ?
HT1080 IDH1KD tx: inconclusive; HT1080-NT tox: inconclusive; TDP1 cell CPT: inconclusive; IL1B secr inh: 47; TDP1 cell noCPT: 21µM*

Results for O=C(c1ccc(C#CC2(O)CCCCC2)cc1)N1CCN(Cc2ccccc2)CC1 ?
HT1080 IDH1KD tx: -10%[9.24 µM]; ELG1 DNA repair: inconclusive; HT1080-NT tox: -19%; TDP1 cell CPT: inconclusive; IL1B secr inh: -11; TDP1 cell noCPT: inconclusive

What do the screens show for `CC(NC(=O)CSc1nnc(-c2cccnc2)n1N)c1ccccc1` (stereo unspecified)?
HT1080 IDH1KD tx: 18%; ELG1 DNA repair: 2%; HT1080-NT tox: 16%; TDP1 cell CPT: 6%; IL1B secr inh: 7; TDP1 cell noCPT: -1%

Results for CCc1ccc(CNC(=O)C2Cc3cc(S(=O)(=O)N4CCCC4)ccc3N2C(C)=O)cc1 (stereo unspecified) ?
HT1080 IDH1KD tx: -14%; ELG1 DNA repair: 14%; HT1080-NT tox: -4%; TDP1 cell CPT: inconclusive; IL1B secr inh: -15; TDP1 cell noCPT: -26%

Results for CCCCOC(=O)CSC1=C(C#N)C(c2ccc3c(c2)OCO3)CC(=O)N1 (stereo unspecified) ?
HT1080 IDH1KD tx: 2%; ELG1 DNA repair: inconclusive; HT1080-NT tox: -1%; TDP1 cell CPT: -4%; IL1B secr inh: -26; TDP1 cell noCPT: -15%

How did CCCCNC(=O)C(c1ccc(-c2ccccc2)cc1)N(CCN1CCOCC1)C(=O)CCCCCN1C(=O)NC(c2ccc([N+](=O)[O-])cc2)C(C(=O)OCc2ccccc2)=C1C (stereo unspecified) do in these assays?
ELG1 DNA repair: 4%

Results for CC1=C(C(=O)OCC2CCCO2)C(c2ccc(C)cc2)C2=C(CC(C)(C)CC2=O)N1 (stereo unspecified) ?
HT1080 IDH1KD tx: -2%; ELG1 DNA repair: inconclusive; HT1080-NT tox: 4%; TDP1 cell CPT: -11%; IL1B secr inh: -8; TDP1 cell noCPT: 0%

What do the screens show for `Cc1ccccc1NC(=O)Nc1cccs1`?
HT1080 IDH1KD tx: 0%; ELG1 DNA repair: 9%; HT1080-NT tox: 0%; TDP1 cell CPT: inconclusive; IL1B secr inh: 5; TDP1 cell noCPT: inconclusive

What do the screens show for `Cn1c(=O)c2c(nc(NCCc3ccccc3)n2Cc2cccc(Br)c2)n(C)c1=O`?
TDP1 cell CPT: 12µM*; TDP1 cell noCPT: 13µM*

How did COc1ccc(S(=O)(=O)NC(=O)C2(C)CCN2C(=O)CC2CCCC2)cc1 (stereo unspecified) do in these assays?
HT1080 IDH1KD tx: 6%; HT1080-NT tox: inconclusive; TDP1 cell CPT: -18%; IL1B secr inh: 23; TDP1 cell noCPT: -8%

Results for CCCCn1c(OC(=S)N(CC)CC)cc(C)nc1=S ?
HT1080 IDH1KD tx: -15%; HT1080-NT tox: 20%; TDP1 cell CPT: inconclusive; IL1B secr inh: 29; TDP1 cell noCPT: inconclusive

What do the screens show for `CC(=O)Nc1ccc([C@H]2[C@H](C)CC[C@H]3C(=O)N4[C@@H](CC[C@@H](C)[C@@H]4c4ccc(NC(C)=O)cc4)C(=O)N32)cc1`?
ELG1 DNA repair: 14%

How did O=C(Cc1ccc(Cl)cc1)NCCS(=O)(=O)N1CCN(c2ccccc2F)CC1 do in these assays?
HT1080 IDH1KD tx: inconclusive; ELG1 DNA repair: -11%; HT1080-NT tox: inconclusive; TDP1 cell CPT: 5.2µM*; IL1B secr inh: 4; TDP1 cell noCPT: 5.8µM*

Results for CCOC(=O)c1cnc2c(c(C)nn2C)c1Oc1ccc(Cl)cc1 ?
HT1080 IDH1KD tx: -27%; ELG1 DNA repair: inconclusive; HT1080-NT tox: -22%; TDP1 cell CPT: 16µM*; IL1B secr inh: 28; TDP1 cell noCPT: inconclusive

How did O=C(Cn1ncc2c(=O)oc3ccccc3c21)NC1CC1 do in these assays?
HT1080 IDH1KD tx: -1%; ELG1 DNA repair: 3%; HT1080-NT tox: -5%; TDP1 cell CPT: -1%; IL1B secr inh: 15; TDP1 cell noCPT: -26%

Results for COc1ccc(CNc2ncc(-c3ccc(F)cc3)n2C)c2ccccc12 ?
HT1080 IDH1KD tx: inconclusive; ELG1 DNA repair: -14%; HT1080-NT tox: 23µM*; TDP1 cell CPT: 23µM*; IL1B secr inh: -82*; TDP1 cell noCPT: 16µM*

What do the screens show for `CCOc1ccc2nc(N3CCCC(C(=O)NCCCOC)C3)sc2c1` (stereo unspecified)?
TDP1 cell CPT: 16µM*; TDP1 cell noCPT: 18µM*

Results for COc1cc2c(cc1OC)C1C(C(=O)Nc3ccccc3N3CCN(C)CC3)c3ccccc3C(=O)N1CC2 (stereo unspecified) ?
HT1080 IDH1KD tx: -2%; ELG1 DNA repair: 19%; HT1080-NT tox: -9%; TDP1 cell CPT: 1%; IL1B secr inh: -15; TDP1 cell noCPT: 1%

What do the screens show for `CN(C)c1ncc2nc(-c3ccccc3)c(=O)n(Cc3ccc(F)cc3)c2n1`?
TDP1 cell CPT: 3%; TDP1 cell noCPT: 7%

What do the screens show for `CN1CCN(S(=O)(=O)c2ccc(N(C)Cc3cccc(F)c3)nc2)CC1`?
HT1080 IDH1KD tx: -7%; ELG1 DNA repair: 15%; HT1080-NT tox: -2%; TDP1 cell CPT: 7%; IL1B secr inh: -6; TDP1 cell noCPT: -9%
